Results as given in PubChem BioAssay AID588728 (Vanderbilt Specialized Chemistry Center, 2011).
Activity calls are given as the source filed them.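 How the source made its calls: active means compound at 10 µM that moves glutamate potency by over twofold either way, or clearly lowers or raises peak response; inactive means the rest.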

Target: Metabotropic glutamate receptor 3 (Rattus norvegicus) (UniProt P31422)
Assay: mGluR5 PAM selectivity profiling against rat mGluR3, glutamate response modulation, fold shift by Tl+ flux in HEK/GIRK cells (AID 588728)
Conditions: HEK/GIRK rat mGluR3, thallium flux, glutamate CRC fold shift, at 10 µM; Emax: measured here: glutamate max response with compound

Chain of Metabotropic glutamate receptor 3 (Rattus norvegicus) (P31422 whole entry, looked up): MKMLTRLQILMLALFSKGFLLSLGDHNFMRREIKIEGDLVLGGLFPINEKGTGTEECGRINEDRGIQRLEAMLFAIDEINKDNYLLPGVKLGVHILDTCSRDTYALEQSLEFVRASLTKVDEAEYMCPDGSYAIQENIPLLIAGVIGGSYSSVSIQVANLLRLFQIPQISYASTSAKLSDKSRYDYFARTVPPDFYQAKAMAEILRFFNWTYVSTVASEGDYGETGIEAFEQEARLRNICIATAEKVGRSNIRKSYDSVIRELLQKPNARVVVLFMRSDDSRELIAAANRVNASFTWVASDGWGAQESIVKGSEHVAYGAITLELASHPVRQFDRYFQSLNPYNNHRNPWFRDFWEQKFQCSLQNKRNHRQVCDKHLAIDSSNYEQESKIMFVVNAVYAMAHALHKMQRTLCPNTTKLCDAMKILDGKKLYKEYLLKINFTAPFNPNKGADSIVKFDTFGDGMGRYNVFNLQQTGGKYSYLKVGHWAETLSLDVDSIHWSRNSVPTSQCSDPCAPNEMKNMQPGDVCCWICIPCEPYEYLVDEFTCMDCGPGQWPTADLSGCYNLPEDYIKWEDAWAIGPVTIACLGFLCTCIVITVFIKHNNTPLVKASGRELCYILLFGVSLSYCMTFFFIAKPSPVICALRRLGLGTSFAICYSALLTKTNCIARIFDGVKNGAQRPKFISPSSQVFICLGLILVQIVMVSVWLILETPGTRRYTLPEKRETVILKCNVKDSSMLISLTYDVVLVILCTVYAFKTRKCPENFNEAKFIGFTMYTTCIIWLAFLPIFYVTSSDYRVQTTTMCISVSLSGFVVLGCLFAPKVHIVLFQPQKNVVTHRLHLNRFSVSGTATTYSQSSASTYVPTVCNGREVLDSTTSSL

| Structure (SMILES) | Emax | fold shift |
| --- | --- | --- |
| CC1(NC(=O)c2ccc(C#Cc3cccc(F)c3)cn2)COC1 | 84% | 0.85 (inactive) |
| C[C@@H](NC(=O)c1ccc(C#Cc2cccc(F)c2)cn1)C(C)(C)O | 89% | 0.95 (inactive) |
